# Screens: PubChem, several laboratories
# Rows were chosen to be rich in hits. Some 4.5% of all compounds tested hit in one or more screens of this group.
# NLRP3 yeast inh: NALP3 inflammasome inhibitors in reconstituted yeast, primary screen, luminescence, uHTS; Yeast reconstituted NLRP3/ASC/caspase-1, beta-gal luminescence, 24 h; inhibition, % at 10 µM; hit rate 0.39% among 330,000; AID 2825, 2010;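 active means inhibition of 50% or more; inactive means inhibition below 50%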;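 further: plate controls were induced DMSO wells for no effect and uninduced yeast grown without galactose for full effect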
# TIM10 inh: growth inhibitors of isogenic TIM10 control yeast, primary screen, counter-screen for tim10-1 yeast inhibitor project, luminescence, uHTS | hit rate 1.4% among 330,000 | AID 463195, 2010 | inhibition, % at 10 µM | S. cerevisiae TIM10 strain growth, BacTiter-Glo luminescence, 24 h;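 active means inhibition of 40% or more at the single tested concentration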;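 further: wild-type TIM10 isogenic control strain grown at permissive 25 °C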
# PfHsp90 yeast 2: growth inhibition of PfHsp90-expressing yeast, primary screen, antimalarial PfHsp90 inhibitor project, S. cerevisiae, BacTiter-Glo luminescence, single point, set 2; BacTiter-Glo ATP, 48 h; yeast lacking PDR1 and PDR3 efflux regulators; AID 504621, 2011; hit rate 0.32% among 310,000; inhibition, % at 9.4 µM;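 active means every replicate shows inhibition above about 80%, whatever the replicate mean, limit read from the data; inconclusive means mean inhibition reaches the set limit but some replicate falls short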;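 further: 0% = DMSO neutral controls and 100% = 20 µM radicicol positive controls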
# tim10-1 inh: growth inhibitors of tim10-1 mutant yeast, primary screen, luminescence, uHTS; S. cerevisiae tim10-1 ts strain growth, BacTiter-Glo, 24 h; hit rate 2.2% among 330,000; AID 463190, 2010; inhibition, % at 20 µM;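 active means inhibition of at least 40%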;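 further: mutant grown at 25 °C; 0% = DMSO wells with yeast and 100% = wells holding no yeast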
# SKKanGAS inh: S. pyogenes SKKanGAS growth inhibitors in kanamycin, primary screen, streptokinase expression inhibitor project, SKKanGAS strain, BacTiter-Glo luminescence. 6 h. inhibition, % at 7.5 µM. hit rate 1.3% among 300,000. AID 1662, 2009;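 active means mean replicate score, as percent of positive control median, at least 50; inconclusive means mean below 50 but one replicate at or above 50; inactive means mean and every replicate below 50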;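 further: strain carries kanamycin resistance gene driven by streptokinase promoter and grows in 40 µg/ml kanamycin; loss of luminescence reflects streptokinase promoter inhibition or plain growth inhibition; 0% = median of DMSO wells and 100% = positive control at its reference dose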
# tim23-1 inh: growth inhibitors of tim23-1 mutant yeast, primary screen, luminescence, uHTS; S. cerevisiae tim23-1 growth, BacTiter-Glo luminescence, 24 h; inhibition, % at 20 µM; hit rate 1.3% among 330,000;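 active means growth inhibition of the mutant yeast at or above 50%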;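 further: temperature-sensitive mutant grown at 25 °C; plate controls were DMSO-treated mutant yeast for no effect and medium wells lacking yeast for full effect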
# Starred values were filed as active, the others as inactive; ? = inconclusive; nt = no result shown.
SMILES,NLRP3 yeast inh,TIM10 inh,PfHsp90 yeast 2,tim10-1 inh,SKKanGAS inh,tim23-1 inh
CCOC(=O)c1sc2nc3c(SCC(=O)O)cc(C(=O)c4cc(F)ccc4O)cn3c(=O)c2c1C,nt,nt,-2,nt,74*,nt
CCc1ccc(/C=N/Nc2ncnc3nc[nH]c23)cc1,12,-3,18,12,0,19
Cc1ccc(/C=C/c2ccc3cccc(O)c3n2)s1,17,-10,-25,15,76*,6
Cc1nn2c(COc3ccc(NC(=O)c4ccccc4Cl)cc3)nnc2c2ccccc12,-1,15,-4,21,87*,12
CN1CCN(NC(=O)Nc2cc(Cl)cc(Cl)c2)CC1,5,9,2,19,88*,20
O=C(COc1c(Br)cc(Br)c2cccnc12)N1CCCCC1,3,-10,-28,34,5,32
Cn1c(N/N=C/c2c[nH]c3ccccc23)nc2ccccc21,14,-10,23,11,29,-25
Cn1c(N)c(C(C[N+](=O)[O-])c2ccccc2Cl)c(=O)n(C)c1=O (stereo not given),37,26,-20,14,-15,34
CCCCOc1ccc(OCCNC(=O)c2ccco2)cc1,42,-8,-26,18,-9,3
Cc1ccc(NC2=CC(=O)C(=O)c3ccccc32)cc1,22,33,nt,34,24,6
CC(=O)C1N=NCC1c1ccccc1 (stereo not given),nt,nt,-9,nt,nt,nt
O=C(NNC1=C(C(=O)C(F)(F)F)CCC1)c1cccc(Cl)c1,5,-75,51,-40,96*,-6
COc1ccc(CC(=O)NC2CCS(=O)(=O)C2)cc1 (stereo not given),12,-5,nt,0,-2,2
CCC(C)COC(=O)C(C#N)c1nc2ccccc2nc1N1CCCCC1 (stereo not given),25,19,nt,29,53*,11
CCCN(CCC)CCNC(=O)c1cc2c(-c3ccccc3F)nn(C)c2s1,15,-10,-5,20,1,11
C/C(=C/c1ccccc1)C(=O)N1CCN(c2ccccc2F)CC1,5,-13,-17,6,5,25
Cc1cc(NC(=O)C(Cl)c2ccccc2)no1 (stereo not given),14,9,-8,-15,-3,0
COc1ccc(NC(=O)c2nc[nH]c2C(=O)N[C@@H](CC(C)C)C(=O)OC(C)(C)C)cc1,13,13,-31,17,76*,33
CCC1=NN(C(=O)c2ccc(C)cc2)C(O)(c2ccc(Br)cc2)C1 (stereo not given),39,9,1,30,-4,38
CC1CCN(c2nc3ccccc3nc2C(C#N)C(=O)NC2CCCCC2)CC1 (stereo not given),-6,-1,nt,14,68*,-7
Cn1c(=O)[nH]c2c(c1=O)CCO2,nt,nt,-3,nt,nt,nt
Cc1cc(C)nc(N/N=C/c2sccc2C)n1,6,-11,-26,4,0,6
CCCCOc1ccc(N(CC(=O)NC2CCCCC2)C(=O)CCC(=O)Nc2ccccn2)cc1,16,-13,14,-1,2,-10
COC(CN(C)C(=O)c1cn(C)c2ccc(S(=O)(=O)N(C)C3CCCCC3)cc2c1=O)OC,0,11,-4,-5,-1,-15
Cc1cc(-c2nc3cc(F)ccc3s2)ccc1N,nt,nt,-5,nt,nt,nt
SMILES,NLRP3 yeast inh,TIM10 inh,PfHsp90 yeast 2,tim10-1 inh,SKKanGAS inh,tim23-1 inh
CC1(C)N=C(N)N=C(N)N1c1ccccc1,18,4,-18,3,105*,7
COc1ccc2c(c1)c(/C=N/Nc1nc3ccccc3[nH]1)c(C)n2C,14,-7,14,20,71*,16
COCCN(C(=O)COC(=O)CNC(=O)c1ccc(C)cc1)c1c(N)n(Cc2ccccc2)c(=O)[nH]c1=O,nt,nt,-26,nt,nt,nt
COc1ccc(CCN(C)CC(=O)Nc2c(C)cc(C)cc2C)cc1OC,15,1,2,6,14,15
CCOC(=O)c1ccc(NC(=O)CC2S/C(=N/N=C/c3c[nH]c4ccccc34)NC2=O)cc1 (stereo not given),-7,-31,2,-8,65*,-27
CCC(NC(=O)CCc1c(C)c2cc3c(C)c(C)oc3cc2oc1=O)C(=O)N[C@@H](Cc1ccccc1)C(=O)O (stereo not given in full),13,-9,-1,11,61*,12
CC(=O)N(CCC(Cc1ccccc1)c1ccc2c(c1)OCO2)Cc1ccc(Cl)cc1 (stereo not given),-23,34,-99,18,64*,5
O=S(=O)(Nc1cc(Sc2cccc3cccnc23)c(O)c2ccccc12)c1ccc(F)cc1,nt,nt,nt,nt,87*,nt
CCC1=NN(C(=O)c2cccc(Br)c2)C(O)(c2ccc(Br)cc2)C1 (stereo not given),10,31,14,39,71*,43
COc1ccc(NS(=O)(=O)c2ccc(C)c(C(=O)N(C)CC(=O)Nc3cccc(OC)c3)c2)cc1,25,-2,nt,-5,-3,5
O=C(NC(NC(=S)Nc1ccccc1Cl)C(Cl)(Cl)Cl)c1cccc(Cl)c1 (stereo not given),-4,1,nt,8,97*,-14
O=C(Nc1cc(Cl)ccc1Cl)c1ccc(OC(=O)c2ccco2)cc1,25,4,6,17,-3,-4
CC(=O)Nc1ccc(S(=O)(=O)N2CCSC2c2ccco2)cc1 (stereo not given),-6,13,nt,12,-4,7
Cc1cc(C)cc(NC(=O)C(=O)NCCCN2CCCC2=O)c1,4,3,2,-7,-9,4
COc1ccc(C2CC(=O)C(C=NCCCO)=C(O)C2)cc1 (stereo not given),3,4,-12,5,0,11
Oc1[nH]c(=S)sc1/C=C1\C(c2ccccc2)=Nc2ccccc21,nt,nt,-4,nt,76*,nt
Cc1cc2nc(-c3cc(N4CCOCC4)ccc3[N+](=O)[O-])ccn2n1,10,-8,nt,1,-2,5
COc1ccc(C(=O)/C=C2\C(=O)Nc3ccc(Br)cc32)cc1,nt,nt,144*,nt,nt,nt
CC(C)(C)c1ccc(C(=O)NC(=S)NNC(=O)COc2ccccc2)cc1,23,-54,3,11,91*,25
Cc1cc(-c2ccccc2)cc(=O)[nH]1,nt,nt,-12,nt,nt,nt
NC(=O)N/N=C(/CCCCCC/C(=N\NC(N)=O)c1ccccc1)c1ccccc1,11,-6,nt,-2,53*,-4
CCN1CCN(C(=O)CSc2nc3c(c(=O)n(C)c(=O)n3C)n2C)CC1,23,-6,3,4,-6,-7
N#Cc1cccc(NC(=O)CCN2C(=O)C3CCCCC3C2=O)c1 (stereo not given),10,-5,nt,16,nt,1
